14-3-3g Raf – modulators of 14-3-3 gamma protein binding, primary screen, biochemical, fluorescence polarization | 14-3-3 protein gamma (Homo sapiens), P61981 | FP, 14-3-3gamma / TMR-pS259-Raf peptide binding | inhibition, % at 40 µM | actives 0.19% (n = 160,000) | AID 422, 2006; in the data active = inhibition above about 30%;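 also: 0% = protein plus tracer without compound and 100% = blank with tracer alone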
Target sequence (P61981 whole entry, looked up): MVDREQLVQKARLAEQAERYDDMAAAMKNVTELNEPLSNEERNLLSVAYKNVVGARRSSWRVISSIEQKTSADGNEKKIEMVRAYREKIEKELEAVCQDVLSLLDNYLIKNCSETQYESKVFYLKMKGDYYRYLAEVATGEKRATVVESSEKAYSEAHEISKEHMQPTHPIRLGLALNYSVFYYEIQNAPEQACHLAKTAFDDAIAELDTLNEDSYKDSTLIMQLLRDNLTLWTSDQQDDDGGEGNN
Active calls of the source: *; + = active, no number; ! = a repeat was not active. This excerpt belongs to a sample that is enriched for hits.

SMILES | 14-3-3g Raf
CCCCSc1nnc2c(n1)OC(c1cccc(OC)c1OC)Nc1ccccc1-2 (stereo not drawn) | 10
CC1(C)CC(=S)C=C(N2CCCCC2)C1 | 125*
COC(=O)c1ccc(C(=O)NC23CC4CC(CC(C4)C2)C3)cc1 | 5
Cc1cccc(Nc2ccc3noc4c3c2C(=O)c2ccccc2-4)c1 | -126
CCOc1ccccc1N(C)S(=O)(=O)c1ccc2[nH]cc(C(=O)NCc3cccnc3)c(=O)c2c1 | -17
O=C(O)C1C2C=CC(C2)C1C(=O)N1CCN(CC=Cc2ccccc2)CC1 (stereo not drawn) | 5
CCCSc1nnc2c(n1)OC(C=Cc1ccco1)Nc1ccc(Br)cc1-2 (stereo not drawn) | 58*
O=C(CCNC(=O)c1ccc(Br)o1)NCc1ccccc1Cl | 1
Cc1cc(O)c(C=Nc2ccc(C(=O)O)cc2)c(C)c1Cl | 3
CN1C(=O)c2cccc3c(N4CCOCC4)ccc(c23)C1=O | -5
Cc1c(C)n(CC(O)CNCc2ccco2)c2ccccc12 (stereo not drawn) | -6
C=CCN=Cc1c(NCC=C)nc2c(C)cccn2c1=O | -2
O=c1nc2sc3[nH]c(=O)sc3cc-2s1 | 150*
O=C(NCc1ccco1)C1CC(=O)N(C2CCCCCC2)C1 (stereo not drawn) | -16
O=C(OCCN1CCCCC1)c1ccccc1F | -3
COc1ccc(CCn2c(SCC(=O)N3CC(C)CC(C)C3)nc3c(sc4ccccc43)c2=O)cc1OC (stereo not drawn) | 1
CC(Cc1c[nH]c2ccc(Cl)cc12)N=Cc1ccc(N(C)C)cc1 (stereo not drawn) | -16
O=C(O)c1cccnc1SC1CC(=O)N(c2ccc3c(c2)OCO3)C1=O (stereo not drawn) | -51
COCCNC(=O)c1ccc2c(c1)nc(C)n2-c1ccccc1OC | -129
COC(=O)C1=C(C)N(C)C(C)=C(C(=O)OC)C1c1ccc(C(=O)OC)cc1 | 113*
CC1(C)CC(=O)c2sc(N3CCCCC3)nc2C1 | 1
CCOC(=O)CCCSc1nc2sc3c(c2c(=O)n1-c1ccccc1)CCCC3 | 10
C=CCSc1nnc2c(n1)OC(c1ccncc1)Nc1ccc(Br)cc1-2 (stereo not drawn) | -25
Nc1ccc(NCCO)c(N)c1 | 91*
CCN(CC)c1ccc2cc(C(=O)Nc3ccc(C)cc3)c(=O)oc2c1 | -9
SMILES | 14-3-3g Raf
COc1ccc(-c2cc(C(F)(F)F)nc(NCc3cccnc3)n2)cc1OC | -27
N#Cc1c(N=Cc2ccc([N+](=O)[O-])s2)sc2c1CCCC2 | 63*
COCCNC(=O)c1c[nH]c2ccc(S(=O)(=O)N(C)c3ccc(F)cc3)cc2c1=O | -5
O=C1c2cccc3cccc(c23)C(=O)N1CCN1CCN(S(=O)(=O)c2cccc([N+](=O)[O-])c2)CC1 | 3
CCN(CC)c1ccc2cc(C(=O)c3cc4ccc(N(CC)CC)cc4oc3=O)c(=O)oc2c1 | 77*
CCOc1ccccc1-n1cc(-c2cc3ccccc3oc2=O)[nH]c1=O | -113
CC1CCCN(c2cc(NCCCC(=O)O)c3c4c(onc24)-c2ccccc2C3=O)C1 (stereo not drawn) | 51*
N#Cc1c(NC(=O)c2cc(-c3ccc(Br)cc3)on2)sc2c1CCCC2 | -9
CCOc1ccc(S(=O)(=O)N=C2C=C(Nc3ccc(OC)cc3)C(=O)c3ccccc32)cc1 | -3
COc1cccc2cc(C(=O)Nc3ccccc3)c(=Nc3cccc(F)c3)oc12 | 2
O=C(NCCO)C(=O)NCc1ccccc1Cl | 4
COc1ccc(CNC(=O)C2c3cc(OC)c(OC)cc3C(=O)N(C)C2c2ccccc2F)c(OC)c1 (stereo not drawn) | -2
COc1ccc(C2=NN(C(=O)CCC(=O)O)C(c3cc4cccc(C)c4nc3Cl)C2)cc1OC (stereo not drawn) | -1
O=C(O)C1Cc2c([nH]c3ccccc23)CN1 (stereo not drawn) | -2
COC(=O)C1=C(C(=O)OC)C(c2cc([N+](=O)[O-])ccc2OCc2ccccc2Cl)c2sc(=O)[nH]c2S1 (stereo not drawn) | -9
Cn1c(=O)c(C(=O)NCCO)c(O)c2ccccc21 | 0
O=C(O)C1Cc2c([nH]c3ccccc23)C(c2ccccc2[N+](=O)[O-])N1 (stereo not drawn) | 53*
N=c1oc2ccccc2cc1C(=O)Nc1cccc(C(F)(F)F)c1 | 6
COc1ccc(S(=O)(=O)N=C2C=C(Nc3ccc(O)cc3)C(=O)c3ccccc32)cc1 | 14
Cc1sc2nc(SCC(=O)N3CCN(CCO)CC3)n(-c3ccccc3)c(=O)c2c1C | -4
Cc1[nH]c(=O)[nH]c(=O)c1NCCO | -4
CC(C)(C)c1ccc(OCC(=O)Nc2cccc(C(=O)Nc3nccs3)c2)cc1 | -15
CC(N)C(=O)N1CCOCCOCCN(C(=O)C(C)N)CCOCCOCC1 (stereo not drawn) | +
NS(=O)(=O)c1ccc(CCNC(=O)c2cccn3c(=O)c4cc5ccccc5cc4nc23)cc1 | 91*

Screening data from PubChem.
